Assay results reported in PubChem BioAssay.
Activity calls are given as the source filed them. Unless noted, how the calls were made is not given here.

Assays:
[1] = anti-His antibody binders, primary screen, artefact control for SMM control protein annotation, biochemical, small-molecule microarray, 635 nm fluorescence (AID 1128); conditions: anti-His Alexa647 antibody binding, higher = more signal;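 further: score merges feature fluorescence with signal-to-noise for each printed compound spot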
[2] = test system: Human papillomavirus type 1a E7 protein (residues 1-88); test: HPV1a E7 small-molecule binders, primary screen, biochemical, small-molecule microarray, residues 1-88, 635 nm (AID 1129); conditions: small-molecule microarray binding, fluorescence 635 nm; higher = more signal
[3] = target: Focal adhesion kinase 1 (Homo sapiens) (UniProt Q05397); test: small-molecule microarray binders of FAK, primary screen, biochemical, 635/667 nm fluorescence, BSA, DTT (AID 1130); conditions: PTK2 binding, 635 nm fluorescence, higher = more signal;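 further: composite of spot emission at 667 nm and signal to noise over triplicate slides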
Focal adhesion kinase 1 (Homo sapiens), sequence (Q05397 whole entry, looked up): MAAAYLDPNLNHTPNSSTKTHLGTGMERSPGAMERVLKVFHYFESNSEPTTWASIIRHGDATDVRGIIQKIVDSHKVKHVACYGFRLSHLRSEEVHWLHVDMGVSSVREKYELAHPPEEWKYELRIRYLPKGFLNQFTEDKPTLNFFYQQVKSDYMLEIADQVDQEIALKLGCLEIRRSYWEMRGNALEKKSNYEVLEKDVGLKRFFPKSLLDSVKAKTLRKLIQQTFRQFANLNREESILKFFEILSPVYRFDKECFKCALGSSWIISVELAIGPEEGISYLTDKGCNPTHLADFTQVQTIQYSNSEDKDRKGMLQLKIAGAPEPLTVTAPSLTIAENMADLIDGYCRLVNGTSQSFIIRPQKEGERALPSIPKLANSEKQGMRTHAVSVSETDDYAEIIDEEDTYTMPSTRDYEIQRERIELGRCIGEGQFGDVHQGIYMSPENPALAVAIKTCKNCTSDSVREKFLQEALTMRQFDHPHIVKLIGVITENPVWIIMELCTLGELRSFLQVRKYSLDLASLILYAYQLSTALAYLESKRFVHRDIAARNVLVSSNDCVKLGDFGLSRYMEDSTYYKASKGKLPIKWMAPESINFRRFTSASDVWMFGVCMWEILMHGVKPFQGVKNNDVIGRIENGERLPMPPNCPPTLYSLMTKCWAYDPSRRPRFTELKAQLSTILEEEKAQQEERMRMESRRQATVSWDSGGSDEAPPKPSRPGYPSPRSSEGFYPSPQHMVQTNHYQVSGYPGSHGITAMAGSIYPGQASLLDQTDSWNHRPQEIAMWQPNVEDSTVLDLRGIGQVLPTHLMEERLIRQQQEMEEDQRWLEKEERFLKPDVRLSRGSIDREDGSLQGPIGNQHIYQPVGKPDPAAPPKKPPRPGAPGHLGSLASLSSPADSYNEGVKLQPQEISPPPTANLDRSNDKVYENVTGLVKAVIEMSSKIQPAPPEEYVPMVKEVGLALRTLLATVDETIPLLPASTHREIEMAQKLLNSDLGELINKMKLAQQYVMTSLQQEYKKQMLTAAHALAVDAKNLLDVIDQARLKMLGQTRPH

[4] = test system: Fibrinogen (Alexa647-labelled); test: fibrinogen binders on compound microarrays, profiling panel, artefact control for SMM control-protein annotation, biochemical, small-molecule microarray, 635/667 nm fluorescence (AID 1131); conditions: fibrinogen-A647 binding fluorescence, higher = more signal;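 further: z-score merges 667 nm fluorescence with per-spot signal-to-noise over triplicate slides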
[5] = target: Follistatin (Homo sapiens) (UniProt P19883); test: follistatin binders on small-molecule microarrays, primary screen, biochemical, small-molecule microarray, 635/667 nm fluorescence (AID 1132); conditions: FST binding, 635 nm fluorescence, higher = more signal
Follistatin (Homo sapiens), sequence (P19883 whole entry, looked up): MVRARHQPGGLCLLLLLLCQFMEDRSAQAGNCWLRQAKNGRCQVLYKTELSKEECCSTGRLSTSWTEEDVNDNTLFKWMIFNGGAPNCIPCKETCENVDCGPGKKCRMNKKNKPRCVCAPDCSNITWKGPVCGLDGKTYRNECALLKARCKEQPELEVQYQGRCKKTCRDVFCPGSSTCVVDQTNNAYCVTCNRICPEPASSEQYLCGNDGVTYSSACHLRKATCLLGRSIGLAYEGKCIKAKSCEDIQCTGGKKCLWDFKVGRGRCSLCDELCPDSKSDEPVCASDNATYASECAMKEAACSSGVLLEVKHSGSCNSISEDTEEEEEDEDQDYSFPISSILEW

[6] = target: Fibroblast growth factor 2 (Homo sapiens) (UniProt P09038); test: FGF2 binders on small-molecule microarrays, primary screen, biochemical, small-molecule microarray, 635/667 nm fluorescence (AID 1133); conditions: small-molecule microarray binding, FGF2, fluorescence 635/667; higher = more signal
Fibroblast growth factor 2 (Homo sapiens), sequence (P09038 whole entry, looked up): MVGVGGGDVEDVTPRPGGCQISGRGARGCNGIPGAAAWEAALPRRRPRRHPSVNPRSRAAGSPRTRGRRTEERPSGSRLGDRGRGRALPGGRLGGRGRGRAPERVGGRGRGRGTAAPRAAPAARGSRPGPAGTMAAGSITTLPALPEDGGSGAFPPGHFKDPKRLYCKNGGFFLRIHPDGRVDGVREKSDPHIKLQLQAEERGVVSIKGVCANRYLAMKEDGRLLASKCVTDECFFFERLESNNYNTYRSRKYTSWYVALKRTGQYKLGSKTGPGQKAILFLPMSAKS

[7] = mitochondrial membrane potential change in A549 cells, profiling panel, cell-based, JC-1 fluorescence, basal, 24 h, 100 nL (AID 1138); conditions: higher = more signal;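 further: A549 lung adenocarcinoma cells under basal conditions with no added stimulus; test concentration not given here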
Lefty1 = Lefty1 binders on small-molecule microarrays, primary screen, biochemical, small-molecule microarray, 635/667 nm fluorescence (AID 1139); conditions: small-molecule microarray binding, fluorescence 635/667; higher = more signal
[8] = test system: wheat germ agglutinin (Triticum aestivum), Alexa647-labelled; test: wheat germ agglutinin binders on compound microarrays, profiling panel, artefact control for SMM control-protein annotation, biochemical, small-molecule microarray, 635/667 nm fluorescence (AID 1140); conditions: WGA-A647 binding, 635 nm fluorescence, higher = more signal;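 further: score merges 667 nm feature emission with signal to noise over triplicate slides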
[9] = target: Luciferin 4-monooxygenase (Photinus pyralis) (UniProt P08659); test: firefly luciferase enzyme inhibitors, primary screen, biochemical, luminescence, purified enzyme, 2006 set (AID 1141); conditions: SteadyGlo luminescence, 30 min, higher = more signal, called active from +8 up or from −8 down;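 further: cell-free assay with purified firefly luciferase at 100 ng per well in PBS; test concentration not given here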
Luciferin 4-monooxygenase (Photinus pyralis), sequence (P08659 whole entry, looked up): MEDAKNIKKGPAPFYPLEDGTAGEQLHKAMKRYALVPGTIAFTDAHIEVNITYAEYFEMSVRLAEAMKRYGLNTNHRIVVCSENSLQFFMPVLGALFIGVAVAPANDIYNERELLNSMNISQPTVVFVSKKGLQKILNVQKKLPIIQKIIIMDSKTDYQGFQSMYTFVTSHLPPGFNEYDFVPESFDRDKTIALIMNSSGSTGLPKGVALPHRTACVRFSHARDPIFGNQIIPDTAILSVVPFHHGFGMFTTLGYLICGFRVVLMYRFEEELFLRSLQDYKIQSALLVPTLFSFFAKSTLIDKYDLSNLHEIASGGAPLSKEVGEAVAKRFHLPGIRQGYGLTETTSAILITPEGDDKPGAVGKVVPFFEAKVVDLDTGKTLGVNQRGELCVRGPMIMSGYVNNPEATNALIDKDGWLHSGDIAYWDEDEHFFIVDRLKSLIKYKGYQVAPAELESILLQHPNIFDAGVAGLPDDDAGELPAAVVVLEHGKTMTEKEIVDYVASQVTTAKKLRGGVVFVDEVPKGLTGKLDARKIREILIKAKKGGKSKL

[10] = test system: Wnt5a (protein binding on small-molecule microarray); test: Wnt5a binders on small-molecule microarray, primary screen, biophysical, 635/667 nm fluorescence (AID 1142); conditions: 635 nm fluorescence, higher = more signal;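 further: fluorescence read at 667 nm with signal to noise per printed feature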
[11] = cell viability in Huh7 cells, primary screen, cytotoxicity control for HCV replication inhibitor project, CellTiter-Glo luminescence, basal, 48 h (AID 1143); conditions: Huh7 HCV replicon, higher = more signal, called active from +8 up or from −8 down;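 further: Huh7 hepatoma cells carrying a hepatitis C replication reporter with no stimulus; test concentration not given here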
[12] = P. aeruginosa biofilm formation inhibitors, primary screen, PAO1 strain, BacTiter-Glo luminescence, LB-PBS (AID 1144); conditions: 12 h, higher = more signal
[13] = CREB reporter modulators without forskolin, primary screen, cell-based, PC12, CRE-LacZ reporter, unstimulated (AID 1145); conditions: no forskolin, luminescence, 4.5 h, higher = more signal, called active from +8 up or from −8 down
[14] = CREB reporter modulators under forskolin, primary screen, cell-based, PC12, CRE-LacZ reporter, forskolin-stimulated (AID 1146); conditions: luminescence, 4.5 h, higher = more signal, called active from +8 up or from −8 down;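 further: PC12 cells with 6xCRE LacZ reporter stimulated by forskolin 10 µM; beta-galactosidase reporter signal reflecting CREB driven transcription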
[15] = target: Streptavidin (Streptomyces avidinii) (UniProt P22629); test: streptavidin binders on small-molecule microarray, primary screen, artefact control for SMM compound annotation, biophysical, 635/667 nm fluorescence (AID 1147); conditions: streptavidin binding, higher = more signal;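 further: signal reflects streptavidin binding to arrayed compounds as a control protein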
Streptavidin (Streptomyces avidinii), sequence (P22629 whole entry, looked up): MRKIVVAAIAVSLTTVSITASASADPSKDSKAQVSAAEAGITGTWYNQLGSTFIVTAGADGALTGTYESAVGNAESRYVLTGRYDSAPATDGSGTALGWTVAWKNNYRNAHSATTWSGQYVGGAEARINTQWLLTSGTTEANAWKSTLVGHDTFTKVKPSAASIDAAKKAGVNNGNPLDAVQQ

[16] = small-molecule binders of probe aInhba, primary screen, biochemical, small-molecule microarray, 635/667 nm fluorescence (AID 1148); conditions: higher = more signal;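 further: score merges 667nm spot fluorescence with signal-to-noise for antibody binding to printed compounds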
Torsin-1A (Homo sapiens) [17] = target: Torsin-1A (Homo sapiens) (UniProt O14656); test: torsin A binders from cell lysate, primary screen, small-molecule microarray, wild-type, 635/667 nm (AID 1149); conditions: COS7 hTOR1A-WT lysate, 635 nm fluorescence, higher = more signal
Torsin-1A (Homo sapiens), sequence (O14656 whole entry, looked up): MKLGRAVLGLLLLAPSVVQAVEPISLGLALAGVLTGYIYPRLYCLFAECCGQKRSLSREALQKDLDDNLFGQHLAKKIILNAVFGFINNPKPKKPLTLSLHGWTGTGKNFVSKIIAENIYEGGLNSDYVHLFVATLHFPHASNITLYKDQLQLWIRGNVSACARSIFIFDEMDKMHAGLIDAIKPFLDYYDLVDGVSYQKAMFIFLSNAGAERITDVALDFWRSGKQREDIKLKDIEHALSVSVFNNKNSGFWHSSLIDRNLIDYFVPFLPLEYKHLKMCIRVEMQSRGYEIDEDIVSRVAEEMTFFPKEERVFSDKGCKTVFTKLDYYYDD

Torsin-1A (Homo sapiens) [18] = target: Torsin-1A (Homo sapiens) (UniProt O14656); test: small-molecule binders of mutant TOR1A in lysate, primary screen, cell lysate, small-molecule microarray, COS7 lysate, 635/667 nm fluorescence (AID 1150); conditions: COS7 hTOR1A mutant lysate, 635 nm fluorescence, higher = more signal;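 further: score pools 667 nm emission and signal to noise measuring lysate protein binding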
[19] = test system: Sonic hedgehog protein (Shh); test: small-molecule binders of Shh protein, primary screen, biochemical, small-molecule microarray, 635/667 nm fluorescence (AID 1151); conditions: small-molecule microarray binding, 635 nm fluorescence; higher = more signal;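 further: Shh protein binding to compounds spotted on small-molecule microarray slides; score combines spot fluorescence intensity with signal-to-noise across triplicate slides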

| SMILES | composite z-score [1] | composite z-score [2] | composite z-score [3] | composite z-score [4] | composite z-score [5] | composite z-score [6] | z-score [7] | composite z-score (Lefty1) | composite z-score [8] | z-score [9] | composite z-score [10] | z-score [11] | z-score [12] | z-score [13] | z-score [14] | composite z-score [15] | composite z-score [16] | composite z-score (Torsin-1A (Homo sapiens) [17]) | composite z-score (Torsin-1A (Homo sapiens) [18]) | composite z-score [19] |
| --- | --- | --- | --- | --- | --- | --- | --- | --- | --- | --- | --- | --- | --- | --- | --- | --- | --- | --- | --- | --- |
| COC(=O)[C@@]1(Cc2ccc(OC)cc2)[C@H]2c3cc(C(=O)N4CCCC4)n(Cc4cccc5ccccc45)c3C[C@H]2CN1C(=O)c1ccccc1 | 1.57 | 1.2 | 0.164 | 0.704 | 0.36 | -0.247 | 1.07 | -0.245 | 0.396 | 1.31 (inactive) | 0.43 | -2.8 (inactive) | 1.14 (inactive) | 0.0041 (inactive) | 0.259 (inactive) | 0.688 | 0.447 | -0.25 | 0.338 | -0.338 |
| COCCOC(=O)N1C(=O)[C@@]2(c3cc(C#CCCO)ccc31)[C@H](c1ccccc1OCCO)N1[C@H](c3ccccc3)[C@H](c3ccccc3)OC(=O)[C@H]1[C@@H]2C(=O)Nc1nc2ccccc2s1 | 2.09 | 1.2 | 0.771 | 0.733 | 1.07 | 0.957 | -2.27 | 0.932 | 1.24 | -0.499 (inactive) | 0.138 | -0.99 (inactive) | 0.564 (inactive) | -0.467 (inactive) | 0.428 (inactive) | 0.284 | 0.107 | 0.691 | 0.568 | 1.66 |
| CCCCCCc1nc(-c2cc(C)c(OC)c(C)c2)c(C)c2c1[Si](C(C)C)(C(C)C)OC2 | -0.351 | 0.0093 | 0.126 | -0.273 | 0.204 | -0.18 | -0.522 | 0.195 | -0.496 | 0.325 (inactive) | 0 | -3.03 (inactive) | -0.892 (inactive) | 0.148 (inactive) | -0.101 (inactive) | 0.273 | -0.128 | 0.0704 | -1.06 | 0.186 |
| CCOC(=O)C[C@H]1[C@H](OC(=O)c2cc3ccccc3oc2=O)[C@@H](NC(=O)c2ccc(-c3ccccc3)cc2)c2cc(OCCCO)ccc2N1C(=O)c1ccc2ccccc2n1 | 1.04 | 1.15 | 0.553 | 0.458 | 1.11 | 0.485 | -0.408 | 0.964 | 0.543 | 0.778 (inactive) | 0.355 | -0.168 (inactive) | -1.1 (inactive) | 1.03 (inactive) | 0.644 (inactive) | 0.207 | 0.166 | 0.626 | 0.572 | 1.84 |
| [N-]=[N+]=Nc1ccccc1[C@H]1OC(c2ccc(OCCCO)cc2)=N[C@@]1(CCS(=O)(=O)c1ccccc1)C(=O)NCCN1CCOCC1 | 1.51 | 1.26 | 0.56 | 0.938 | 1.34 | 0.471 | 0.162 | 0.619 | 0.821 | -6.93 (inactive) | 1.11 | -1.14 (inactive) | 1.38 (inactive) | -0.45 (inactive) | -0.5 (inactive) | 0.866 | 0.283 | 0.484 | 1.47 | 0.273 |
